An excerpt weighted towards active compounds, which were near 18% of everything screened.
IL-1B inflam inh = qHTS for Inhibitors of Inflammasome Signaling: IL-1-beta AlphaLISA Primary Screen | THP-1 LPS/ATP IL-1B secretion, AlphaLISA, 16 h; hits give low values | activity change, % at 57.5 µM | 360,000 compounds, 4.7% hits | AID 743279, 2014; in the data active = activity change below about -50%; inconclusive = mostly about -30% to -49%
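THP-1 cells pretreated 1 hr with compounds (up to 57.5 uM final), then stimulated with LPS (250 ng/mL final) plus ATP (1.25 mM final); secreted IL-1B measured by AlphaLISA after 16 hr, decreased signal indicating inhibition.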
CtBP-E1A blk = qHTS Assay for Inhibitors of the CtBP/E1A Interaction; CtBP / adenovirus E1A interaction (AlphaScreen); AlphaScreen GST-E1A/His-CtBP binding, 1536-well; hits give low values; activity change, % (test concentration not listed); 340,000 compounds, 0.49% hits; in the data active = activity change below about -65%; inconclusive = mostly about -30% to -63%
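GST-E1A and His-tagged CtBP (125 nM each as 5X stock) were preincubated with pin-transferred compound for 2 h at 37 °C in the dark, then glutathione donor and nickel acceptor beads were added for 1 h before AlphaScreen reading.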
TDP1 block = qHTS Assay for Inhibitors of Tyrosyl-DNA Phosphodiesterase (TDP1). Tyrosyl-DNA phosphodiesterase 1 (Homo sapiens), Q9NUW8. AID 485290, 2010. 350,000 compounds, 0.28% hits. Potency, µM (series often up to 130 µM), for inactives: at the top dose activity change, negative = inhibition, most hits filed as inhibitors. recombinant TDP1, AlphaScreen DNA substrate cleavage; note: potency is the fitted concentration of half-maximal effect; nearly all actives have a fitted effect of over 40% in size
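Recombinant E. coli-expressed Tdp1 (1 nM) preincubated with compound 15 min at RT, then 5'-biotin/3'-phosphotyrosine-FITC DNA substrate (15 nM) added for 5 min. AlphaScreen beads (10 ug/ml) added, 10 min RT; tyrosine-FITC cleavage read as signal loss.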
TDP1 cell CPT = qHTS for Inhibitors of human tyrosyl-DNA phosphodiesterase 1 (TDP1): qHTS in cells in presence of CPT | Potency, µM (titrated, usually from 46.2 µM), for inactives: at the top dose activity change, negative = growth inhibition, actives largely listed as inhibitors | 420,000 compounds, 12% hits | chicken DT40 Tdp1-/-;hTDP1 cells + 20 nM CPT, ATP luminescence, 48 h; note: potency is the fitted concentration of half-maximal effect; nearly all actives have a fitted effect of over 55% in size
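Chicken DT40 Tdp1-/- cells stably complemented with human TDP1 were seeded at 400 cells/well in medium containing 20 nM camptothecin, exposed to pin-transferred compounds, and grown at 37 °C for at least 48 hr. Viability was read as ATP luminescence.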
DT40 TDP1 no CPT = qHTS for Inhibitors of human tyrosyl-DNA phosphodiesterase 1 (TDP1): qHTS in cells in absence of CPT; DT40 Tdp1-/- hTDP1 cells, no CPT, ATP luminescence, 48 h; Potency, µM (titrated, usually from 46.2 µM), without a hit: at the highest dose activity change, negative = growth inhibition, most hits filed as inhibitors; 420,000 compounds, 15% hits; note: potency is the fitted concentration of half-maximal effect; nearly all actives have a fitted effect of over 55% in size
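Camptothecin absent (DMSO only). Human TDP1-complemented DT40 knockout cells, 400 cells/well, 37 °C for minimum 48 hr; ATP measured via CellTiter-Glo, 30 min dark incubation, luminescence.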
Six1-Eya2 inh = qHTS Assay for Inhibitors of the Six1/Eya2 Interaction. Homeobox protein SIX1 (Homo sapiens) + Protein phosphatase EYA2 (Homo sapiens), …. AlphaScreen GST-Six1/His-Eya2 binding, biochemical; hits give low values. activity change, % (concentration not given with the values). 360,000 compounds, 0.56% hits; in the data active = activity change below about -65%; inconclusive = mostly about -30% to -63%
Target sequence (O00167 whole entry, looked up): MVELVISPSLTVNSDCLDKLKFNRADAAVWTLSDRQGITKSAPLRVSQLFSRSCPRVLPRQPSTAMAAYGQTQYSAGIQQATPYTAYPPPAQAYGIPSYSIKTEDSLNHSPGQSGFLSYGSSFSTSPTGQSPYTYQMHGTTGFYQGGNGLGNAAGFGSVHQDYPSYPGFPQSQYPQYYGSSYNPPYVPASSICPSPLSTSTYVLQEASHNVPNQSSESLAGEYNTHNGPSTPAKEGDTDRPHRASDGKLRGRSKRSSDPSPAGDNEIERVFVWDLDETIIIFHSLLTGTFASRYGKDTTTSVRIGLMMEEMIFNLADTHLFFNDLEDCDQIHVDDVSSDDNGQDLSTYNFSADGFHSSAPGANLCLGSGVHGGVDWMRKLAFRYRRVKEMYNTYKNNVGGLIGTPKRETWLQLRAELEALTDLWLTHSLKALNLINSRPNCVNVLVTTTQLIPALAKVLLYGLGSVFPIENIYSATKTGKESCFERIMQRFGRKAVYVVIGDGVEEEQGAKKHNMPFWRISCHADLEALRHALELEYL
Target sequence (Q15475 whole entry, looked up): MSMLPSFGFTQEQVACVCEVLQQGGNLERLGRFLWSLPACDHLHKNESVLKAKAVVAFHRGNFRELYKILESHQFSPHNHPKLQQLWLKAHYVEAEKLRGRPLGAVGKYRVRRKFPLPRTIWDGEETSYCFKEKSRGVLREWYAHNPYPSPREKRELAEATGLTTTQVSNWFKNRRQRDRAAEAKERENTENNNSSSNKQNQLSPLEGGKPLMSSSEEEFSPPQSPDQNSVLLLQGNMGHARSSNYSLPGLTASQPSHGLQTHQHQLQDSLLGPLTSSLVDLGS
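GST-Six1 + His-Eya2 (5X stock: 250/500 nM); Tris pH 8.0, 300 mM NaCl, 0.05% BSA, 0.02% Tween 20; GSH donor/Ni acceptor beads; 1 h 37 °C dark; AlphaScreen readout.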
Active calls of the source: *; [ ] = remark or other dose. Unless noted, calls come from the whole dose curve; as a rule, active = well fitted curve in the direction sought with a large enough effect; inconclusive = small, poorly fitted or top-dose-only effect, or another doubt; inactive = no such curve, though single readings can be large; an effect the other way counts as inactive or inconclusive. % is set by controls: 0 for no effect and ±100 for the full control effect.

`Cc1ccc[n+](CC(=O)c2ccc(NC(=O)c3ccccc3)cc2)c1` gave IL-1B inflam inh -10, CtBP-E1A blk -3, TDP1 block -1%, TDP1 cell CPT -82%, DT40 TDP1 no CPT -78% and Six1-Eya2 inh -1.
`CCCS(=O)(=O)N1CCN(Cc2ccc3c(c2)c2ccccc2n3CC)CC1` gave IL-1B inflam inh inconclusive, CtBP-E1A blk -19, TDP1 block -3%, TDP1 cell CPT 21µM*, DT40 TDP1 no CPT inconclusive and Six1-Eya2 inh -20.
Screening COc1ccc(-n2nc(C(=O)Nc3cc(C)c(Cl)cc3OC)c3c4ccccc4n(C)c3c2=O)cc1 returned TDP1 block 2%, TDP1 cell CPT -1% and DT40 TDP1 no CPT 11%.
Screening CC(=O)c1ccc(NC(=O)/C=C/c2ccc(C)o2)cc1 returned TDP1 block 4%, TDP1 cell CPT 15µM* and DT40 TDP1 no CPT inconclusive.
CNC(=O)c1ccc(NC(=O)c2ccc3c(=O)n4c(nc3c2)CCC4)cc1 was read as IL-1B inflam inh 9, CtBP-E1A blk -5, TDP1 block -3%, TDP1 cell CPT -1%, DT40 TDP1 no CPT 13% and Six1-Eya2 inh -8.
`Cc1ccc(S(=O)(=O)N2CCCC(N3CCOCC3)C2)cc1Cl` (configuration not stated) gave IL-1B inflam inh 4, CtBP-E1A blk -3, TDP1 cell CPT -24%, DT40 TDP1 no CPT 6% and Six1-Eya2 inh 2.
For CCCCCCCCN1[C@@H](CC(=O)OC)c2cc(F)ccc2S1(=O)=O the results were IL-1B inflam inh 18, CtBP-E1A blk 4, TDP1 cell CPT inconclusive, DT40 TDP1 no CPT 13µM* and Six1-Eya2 inh 22.
`CCC(=O)Nc1ccccc1Oc1ccccc1` gave IL-1B inflam inh 50, CtBP-E1A blk 4, TDP1 block 1%, TDP1 cell CPT -3%, DT40 TDP1 no CPT inconclusive and Six1-Eya2 inh 1.
Cc1cccc(Cn2c(SCc3ccc(C(=O)NC4CCCCC4)cc3)nc3cccnc32)c1 was read as TDP1 block 5%, TDP1 cell CPT 6% and DT40 TDP1 no CPT -3%.
CC(C)NC(=O)c1ccccc1NC(=O)C1COc2ccccc2O1 (configuration not stated) was read as IL-1B inflam inh 0, CtBP-E1A blk 6, TDP1 block 2%[56.1 µM], TDP1 cell CPT inconclusive, DT40 TDP1 no CPT 21µM* and Six1-Eya2 inh 1.
`O=C(C(Cc1ccccc1)N1C(=O)c2ccccc2C1=O)N1c2ccccc2CCc2ccccc21` (configuration not stated) gave IL-1B inflam inh -18, TDP1 block -3%, TDP1 cell CPT 12µM*, DT40 TDP1 no CPT 6.5µM* and Six1-Eya2 inh -3.
CCOC(=O)c1c(NC(=O)CSc2nnc(-c3ccco3)o2)sc(C(C)=O)c1C was read as IL-1B inflam inh 18, CtBP-E1A blk -1, TDP1 block 4%, TDP1 cell CPT inconclusive, DT40 TDP1 no CPT 13µM* and Six1-Eya2 inh -9.
Screening Cc1cc2c(n1-c1ccc(C(=O)NCCc3ccc(Cl)cc3)cc1)CCC(C)C2 (configuration not stated) returned TDP1 block 1%, TDP1 cell CPT 26µM* and DT40 TDP1 no CPT 23µM*.
Screening O=C(CN1C(=O)C2(SCC(=O)N2c2ccccc2)c2ccccc21)NCc1ccccc1Cl (configuration not stated) returned TDP1 block 6%.
`CCCCN(C=O)c1c(CC)nc2c(OCc3ccc(Cl)cc3)cccn12` gave IL-1B inflam inh -51*, CtBP-E1A blk -3, TDP1 cell CPT 18µM*, DT40 TDP1 no CPT 23µM* and Six1-Eya2 inh -7.
For COc1ccc(OCCN2CCC(C(=O)NC(c3ccccc3)c3ccc4ccccc4n3)CC2)cc1 (configuration not stated) the results were IL-1B inflam inh -80*, CtBP-E1A blk -17, TDP1 cell CPT inconclusive, DT40 TDP1 no CPT inconclusive and Six1-Eya2 inh -23.
Screening O=C(N1CCOCC1)C12CC3CC(C1)CC(n1cnc(Cl)n1)(C3)C2 returned IL-1B inflam inh 3, CtBP-E1A blk -3, TDP1 block 1%, TDP1 cell CPT -5%, DT40 TDP1 no CPT -11% and Six1-Eya2 inh 16.
For C=CCCC(=O)N1CCC(Oc2cccc(C(=O)NCc3ccccn3)c2)CC1 the results were IL-1B inflam inh 8, CtBP-E1A blk 0, TDP1 block 2%, TDP1 cell CPT 3%, DT40 TDP1 no CPT -14% and Six1-Eya2 inh 5.
Screening COc1ccc(S(=O)(=O)N2CCCCC2)cc1NC(=O)CN(Cc1ccco1)Cc1ccco1 returned IL-1B inflam inh -51*, CtBP-E1A blk -17, TDP1 block 1%[56.1 µM], TDP1 cell CPT inconclusive, DT40 TDP1 no CPT inconclusive and Six1-Eya2 inh -11.
For CC(C)N1CCN(c2ccc(S(=O)(=O)N3CCOCC3)cn2)CC1 the results were IL-1B inflam inh -15, CtBP-E1A blk -7, TDP1 block 0%, TDP1 cell CPT 0%, DT40 TDP1 no CPT 16% and Six1-Eya2 inh -14.
For Fc1ccc(-c2nnn3c2nc(NCc2ccccc2)c2ccccc23)cc1 the results were IL-1B inflam inh 8, CtBP-E1A blk -5, TDP1 block 1%, TDP1 cell CPT -17%, DT40 TDP1 no CPT inconclusive and Six1-Eya2 inh 4.
Fc1ccc(-c2csc3ncnc(N4CCN(Cc5ccccc5)CC4)c23)cc1 was read as IL-1B inflam inh 9, CtBP-E1A blk 2, TDP1 block 2%, TDP1 cell CPT 21µM*, DT40 TDP1 no CPT 15µM* and Six1-Eya2 inh 1.
Screening COC(=O)c1ccccc1NC(=O)C1CC(c2ccc(F)cc2)=NO1 (configuration not stated) returned IL-1B inflam inh -13, CtBP-E1A blk 3, TDP1 block 1%, TDP1 cell CPT 8%, DT40 TDP1 no CPT -10% and Six1-Eya2 inh 4.
Screening COc1ccc(NC(=O)C2CCN(C(=O)c3sc4nc[nH]c(=O)c4c3C)CC2)cc1Cl returned TDP1 block -2%, TDP1 cell CPT -9% and DT40 TDP1 no CPT -28%.
For Cc1ccc(OCC(=O)Nc2ccc(S(=O)(=O)Nc3ccccn3)cc2)c(C)c1 the results were IL-1B inflam inh -3, CtBP-E1A blk -10, TDP1 block 5%, TDP1 cell CPT inconclusive, DT40 TDP1 no CPT 18µM* and Six1-Eya2 inh -13.

Bioassay records deposited in PubChem by National Center for Advancing Translational Sciences (NCATS).
